The record followed here is PubChem BioAssay.

Structures are written as SMILES.

Chain of Focal adhesion kinase 1 (Homo sapiens) (Q05397 whole entry, looked up): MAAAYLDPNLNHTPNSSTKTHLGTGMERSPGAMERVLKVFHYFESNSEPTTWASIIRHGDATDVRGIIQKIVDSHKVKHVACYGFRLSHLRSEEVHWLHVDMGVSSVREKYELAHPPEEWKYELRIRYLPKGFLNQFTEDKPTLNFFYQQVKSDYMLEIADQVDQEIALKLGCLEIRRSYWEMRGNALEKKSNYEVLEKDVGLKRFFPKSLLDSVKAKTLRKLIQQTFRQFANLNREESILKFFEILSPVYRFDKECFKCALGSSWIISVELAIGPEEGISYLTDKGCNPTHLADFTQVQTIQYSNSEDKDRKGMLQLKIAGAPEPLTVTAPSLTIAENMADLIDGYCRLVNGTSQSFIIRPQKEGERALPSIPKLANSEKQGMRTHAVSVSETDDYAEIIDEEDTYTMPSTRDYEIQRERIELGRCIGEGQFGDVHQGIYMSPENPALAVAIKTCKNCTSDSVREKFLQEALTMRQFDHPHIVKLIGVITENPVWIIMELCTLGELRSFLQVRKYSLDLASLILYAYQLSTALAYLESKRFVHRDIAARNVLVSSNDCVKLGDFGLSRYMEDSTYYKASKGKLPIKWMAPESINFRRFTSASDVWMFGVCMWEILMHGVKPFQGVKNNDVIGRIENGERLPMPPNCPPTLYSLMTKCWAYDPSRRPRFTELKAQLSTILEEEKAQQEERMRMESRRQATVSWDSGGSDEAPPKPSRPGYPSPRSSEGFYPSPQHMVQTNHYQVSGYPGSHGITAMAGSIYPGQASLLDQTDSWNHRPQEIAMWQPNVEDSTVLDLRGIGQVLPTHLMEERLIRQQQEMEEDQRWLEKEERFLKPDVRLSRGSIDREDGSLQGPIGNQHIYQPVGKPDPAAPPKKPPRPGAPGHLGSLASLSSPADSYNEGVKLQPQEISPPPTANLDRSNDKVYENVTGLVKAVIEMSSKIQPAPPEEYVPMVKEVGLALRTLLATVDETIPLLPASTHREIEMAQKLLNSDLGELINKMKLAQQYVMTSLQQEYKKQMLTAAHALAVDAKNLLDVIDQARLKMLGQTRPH

For one assay, the system named is Human papillomavirus type 1a E7 protein (residues 1-88). Kind of assay: HPV1a E7 small-molecule binders, primary screen, biochemical, small-molecule microarray, residues 1-88, 635 nm (AID 1129). To be noted: small-molecule microarray binding, fluorescence 635 nm; higher = more signal.
`COc1ccc([Si](C)(C)[C@@H]2[C@@H](CCO)O[C@]3(C(=O)N(Cc4ccccc4)c4ccc(N5C(=O)COc6ccccc65)cc43)[C@H]2C)cc1` had a composite z-score of 1.13.

On to `CN1C(=O)C2C=CC(C(O)c3cccc4ccccc34)N(NC(=O)OC(C)(C)C)C2C1=O` (centres undefined), for which the composite z-score is 1.02.

In turn, `COc1ccc(C(=O)Nc2ccc3c(c2)[C@]2(O[C@@H](CCO)[C@H]([Si](C)(C)c4ccc(OC)cc4)[C@H]2C)C(=O)N3Cc2ccccc2)cc1` returned a composite z-score of 0.809.

The compound `O=C1c2ccccc2[C@](Cc2ccccc2I)(C(=O)NC2CC2)[C@H](c2ccc(CO)cc2)N1Cc1ccccc1Cl` had a composite z-score of 1.17.

The compound `COC(=O)C(CC#Cc1ccc2c(c1)[C@]1(C(=O)N2)[C@H](c2ccc(O)cc2)N2[C@H](c3ccccc3)[C@H](c3ccccc3)OC(=O)[C@H]2[C@@H]1C(N)=O)C(=O)OC` yielded a composite z-score of -1.91.

Compound `CC(C)CNC(=O)[C@@]1(C)c2ccccc2C(=O)N(Cc2ccccc2)[C@H]1c1ccc(CO)cc1` gave a composite z-score of -0.955.

Turning to `COC(=O)C(CC#Cc1ccc2c(c1)[C@]1(C(=O)N2)[C@H](c2ccc(OCCO)cc2)N2[C@H](c3ccccc3)[C@H](c3ccccc3)OC(=O)[C@H]2[C@@H]1C(=O)O)C(=O)OC`, the composite z-score turned out to be 1.19.

As for `CC(C)C(CO)N1C(=O)[C@@H]2[C@H]3C(=O)OCC=C[C@H]3OC23C=CCN(Cn2nnc4ccccc42)C(=O)[C@@H]13` (some centres undefined), the composite z-score is -0.938.

Consider `O=C1N(Cc2ccccc2)c2ccccc2[C@H]2OC(c3ccc(OCCCO)cc3)=N[C@@]12CCS(=O)(=O)c1ccccc1`, for which the composite z-score was found to be 1.25.

As to `CCCNC(=O)[C@@H]1c2ccccc2C(=O)N(CC23CC4CC(CC(C4)C2)C3)[C@H]1c1ccc(CO)cc1`, the composite z-score came out at 1.23.

The compound `C=C(C)[C@@H]1CC=C(C(O)C2C=CC3C(=O)N(C4CCCCC4)C(=O)C3N2Nc2ccc(OC)cc2)CC1` (some centres undefined) gave a composite z-score of 1.21.

`OCCCC1=CC(c2cccs2)N(Cc2cccc(OC(F)(F)F)c2)CC1` (centres undefined) yielded a composite z-score of -0.138.

As for `Cc1ccccc1C(O)C1C=CC2C(=O)N(Cc3ccccc3)C(=O)C2N1n1cnnc1` (centres undefined), the composite z-score stood at 1.05.

Consider `COc1ccc([Si](C)(C)[C@H]2[C@H](CCO)O[C@@]3(C(=O)N(Cc4cccc(N5CCOC5=O)c4)c4ccccc43)[C@@H]2C)cc1`, for which the composite z-score is 1.13.

`COCCOC(=O)N1C(=O)[C@@]2(c3cc(C#CC4(O)CCCCCC4)ccc31)[C@H](C(=O)N1CCc3cc(OC)c(OC)cc3C1)[C@H]1C(=O)O[C@H](c3ccccc3)[C@H](c3ccccc3)N1[C@@H]2c1ccccc1OCCO`: the composite z-score was 1.17.

Turning to `CC(=O)NCCCC[C@@H]1NC(=O)[C@H]2C[C@@H](C(=O)NCCCCCN)[C@@H](c3cccc(OCCO)c3)N2C1=O`, the composite z-score came out at 0.759.

In the case of `COc1ccc(C#Cc2ccc3c(c2)[C@]2(C(=O)N3)[C@H](C(=O)O)[C@H]3C(=O)O[C@H](c4ccccc4)[C@H](c4ccccc4)N3[C@@H]2c2ccc(OCCO)cc2)cc1`, the composite z-score is 1.19.

Take `COCC1=C([C@H](O)CCc2ccccc2)[C@H](CO)[C@@H]2C(=O)N(C)C(=O)[C@@H]2C1`: the composite z-score was -0.204.

`CC(C)(C)N1CC=CC23O[C@@H]4C=CCCOC(=O)C4[C@H]2C(=O)N(CCCO)[C@@H]3C1=O` (some centres undefined) came in with a composite z-score of -1.75.

`O=C1O[C@H](c2ccccc2)[C@H](c2ccccc2)N2[C@H]1[C@@H](C(=O)N1CCCCCCC1)[C@]1(C(=O)Nc3ccccc31)[C@H]2c1ccc(O)cc1` registered a composite z-score of 1.34.

The compound `COC(=O)[C@]1(Cc2ccccc2CN=[N+]=[N-])N=C(c2ccc(OCCCO)cc2)O[C@@H]1c1ccccc1CN=[N+]=[N-]` displayed a composite z-score of 1.15.

For `O=C1c2ccccc2[C@](Cc2ccccc2I)(C(=O)NCC(F)(F)F)[C@H](c2ccc(CO)cc2)N1Cc1ccccc1`, the composite z-score is 1.17.

`NC(=O)NCC#Cc1ccc2c(c1)[C@]1(C(=O)N2)[C@H](c2ccc(OCCO)cc2)N2[C@H](c3ccccc3)[C@H](c3ccccc3)OC(=O)[C@H]2[C@@H]1C(=O)N1CCCCCCC1` came in with a composite z-score of 1.18.

For `N#Cc1ccc(NN2C(C(O)c3ccco3)C=CC3C(=O)N(c4ccccc4)C(=O)C32)cc1` (centres undefined), the composite z-score was -0.0085.

The next assay addresses Focal adhesion kinase 1 (Homo sapiens) (UniProt Q05397). As to the kind of experiment: small-molecule microarray binders of FAK, primary screen, biochemical, 635/667 nm fluorescence, BSA, DTT (AID 1130).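 Also: composite of spot emission at 667 nm and signal to noise over triplicate slides.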 To be noted: PTK2 binding, 635 nm fluorescence, higher = more signal.
In the case of `CCCCC(O)C1C=CC2C(=O)N(Cc3ccccc3)C(=O)C2N1n1cnnc1` (centres undefined), the composite z-score amounted to 0.242.

The compound `COCCCNC(=O)[C@@]1(C)c2ccccc2C(=O)N(c2ccc(C)cn2)[C@H]1c1ccc(CO)cc1` came in with a composite z-score of -0.193.

The compound `CCCC=C(CCC)[C@@H](NS(=O)(=O)c1cccc2cccnc12)c1ccc(C(=O)OC)cc1` registered a composite z-score of 0.542.

Regarding `COc1ccccc1CN1C(=O)c2ccccc2[C@](Cc2ccccc2I)(C(=O)NCCN2CCOCC2)[C@@H]1c1ccc(CO)cc1`, the composite z-score is 0.467.

`C=C(COC)/C(=C/C[C@@H](OC(=O)c1ccncc1)c1cccc(OCCO)c1)c1cc(C(=O)OC)ccc1OC` registered a composite z-score of -0.0044.

As for `C=CCNC(=O)[C@@H]1[C@H]2C(=O)O[C@H](c3ccccc3)[C@H](c3ccccc3)N2[C@H](c2ccc(O)cc2)[C@@]12C(=O)Nc1ccc(C#CCCO)cc12`, the composite z-score is 1.33.

As to `COCCCNC(=O)[C@]1(Cc2ccccc2)N=C(c2ccc(OCCCO)cc2)O[C@@H]1c1ccccc1N=[N+]=[N-]`, the composite z-score is -0.0142.

As to `COC(=O)C(CC#Cc1ccc2c(c1)[C@]1(C(=O)N2)[C@H](c2ccccc2OCCO)N2[C@H](c3ccccc3)[C@H](c3ccccc3)OC(=O)[C@H]2[C@@H]1C(=O)Nc1nc2ccccc2s1)C(=O)OC`, the composite z-score is 0.607.

In turn, `CCOC(=O)C[C@H]1[C@H](OC(=O)c2cc3ccccc3oc2=O)[C@@H](NC(=O)c2ccc3ccccc3n2)c2cc(OCCCO)ccc2N1C(=O)c1ccc2ccccc2n1` returned a composite z-score of 0.114.

For `NCCCCCCNC(=O)[C@H]1C[C@H]2C(=O)N3CCC[C@H]3C(=O)N2[C@H]1c1ccc(O)cc1`, the composite z-score turned out to be 1.1.

In turn, `C=CCOC(=O)[C@@H]1[C@H]2C(=O)O[C@H](c3ccccc3)[C@H](c3ccccc3)N2[C@H](c2ccc(OCCOC(=O)[C@@H]3C[C@@H]4C(=O)N[C@@H](CCCCNC(C)=O)C(=O)N4[C@@H]3c3ccc(O)cc3)cc2)[C@@]12C(=O)Nc1ccc(I)cc12` registered a composite z-score of 0.478.

In turn, `COc1ccc([Si](C)(C)[C@@H]2[C@@H](CCO)O[C@]3(C(=O)N(Cc4ccccc4)c4ccc(N5C(=O)COc6ccccc65)cc43)[C@H]2C)cc1` registered a composite z-score of 0.294.

In the case of `CN1C(=O)C2C=CC(C(O)c3cccc4ccccc34)N(NC(=O)OC(C)(C)C)C2C1=O` (centres undefined), the composite z-score worked out at 1.83.

As to `COc1ccc(C(=O)Nc2ccc3c(c2)[C@]2(O[C@@H](CCO)[C@H]([Si](C)(C)c4ccc(OC)cc4)[C@H]2C)C(=O)N3Cc2ccccc2)cc1`, the composite z-score was 0.411.

`O=C1c2ccccc2[C@](Cc2ccccc2I)(C(=O)NC2CC2)[C@H](c2ccc(CO)cc2)N1Cc1ccccc1Cl` yielded a composite z-score of 0.344.

Turning to `COC(=O)C(CC#Cc1ccc2c(c1)[C@]1(C(=O)N2)[C@H](c2ccc(O)cc2)N2[C@H](c3ccccc3)[C@H](c3ccccc3)OC(=O)[C@H]2[C@@H]1C(N)=O)C(=O)OC`, the composite z-score is -0.627.

`CC(C)CNC(=O)[C@@]1(C)c2ccccc2C(=O)N(Cc2ccccc2)[C@H]1c1ccc(CO)cc1` registered a composite z-score of -0.846.

In turn, `COC(=O)C(CC#Cc1ccc2c(c1)[C@]1(C(=O)N2)[C@H](c2ccc(OCCO)cc2)N2[C@H](c3ccccc3)[C@H](c3ccccc3)OC(=O)[C@H]2[C@@H]1C(=O)O)C(=O)OC` gave a composite z-score of 1.38.

On to `CC(C)C(CO)N1C(=O)[C@@H]2[C@H]3C(=O)OCC=C[C@H]3OC23C=CCN(Cn2nnc4ccccc42)C(=O)[C@@H]13` (some centres undefined), for which the composite z-score was determined as 0.118.

The compound `O=C1N(Cc2ccccc2)c2ccccc2[C@H]2OC(c3ccc(OCCCO)cc3)=N[C@@]12CCS(=O)(=O)c1ccccc1` displayed a composite z-score of 1.06.

In turn, `CCCNC(=O)[C@@H]1c2ccccc2C(=O)N(CC23CC4CC(CC(C4)C2)C3)[C@H]1c1ccc(CO)cc1` came in with a composite z-score of 0.734.

Take `C=C(C)[C@@H]1CC=C(C(O)C2C=CC3C(=O)N(C4CCCCC4)C(=O)C3N2Nc2ccc(OC)cc2)CC1` (some centres undefined): the composite z-score worked out at 0.589.

The compound `OCCCC1=CC(c2cccs2)N(Cc2cccc(OC(F)(F)F)c2)CC1` (centres undefined) displayed a composite z-score of 0.316.

The compound `Cc1ccccc1C(O)C1C=CC2C(=O)N(Cc3ccccc3)C(=O)C2N1n1cnnc1` (centres undefined) registered a composite z-score of -0.0602.

The compound `COc1ccc([Si](C)(C)[C@H]2[C@H](CCO)O[C@@]3(C(=O)N(Cc4cccc(N5CCOC5=O)c4)c4ccccc43)[C@@H]2C)cc1` registered a composite z-score of 0.413.

In the case of `COCCOC(=O)N1C(=O)[C@@]2(c3cc(C#CC4(O)CCCCCC4)ccc31)[C@H](C(=O)N1CCc3cc(OC)c(OC)cc3C1)[C@H]1C(=O)O[C@H](c3ccccc3)[C@H](c3ccccc3)N1[C@@H]2c1ccccc1OCCO`, the composite z-score was determined as 0.32.

Consider `CC(=O)NCCCC[C@@H]1NC(=O)[C@H]2C[C@@H](C(=O)NCCCCCN)[C@@H](c3cccc(OCCO)c3)N2C1=O`, for which the composite z-score came to 1.38.

In turn, `COc1ccc(C#Cc2ccc3c(c2)[C@]2(C(=O)N3)[C@H](C(=O)O)[C@H]3C(=O)O[C@H](c4ccccc4)[C@H](c4ccccc4)N3[C@@H]2c2ccc(OCCO)cc2)cc1` returned a composite z-score of 0.681.

`COCC1=C([C@H](O)CCc2ccccc2)[C@H](CO)[C@@H]2C(=O)N(C)C(=O)[C@@H]2C1` registered a composite z-score of 0.0647.

In turn, `CC(C)(C)N1CC=CC23O[C@@H]4C=CCCOC(=O)C4[C@H]2C(=O)N(CCCO)[C@@H]3C1=O` (some centres undefined) yielded a composite z-score of -0.491.

With `O=C1O[C@H](c2ccccc2)[C@H](c2ccccc2)N2[C@H]1[C@@H](C(=O)N1CCCCCCC1)[C@]1(C(=O)Nc3ccccc31)[C@H]2c1ccc(O)cc1`, the composite z-score was 3.9.

Regarding `COC(=O)[C@]1(Cc2ccccc2CN=[N+]=[N-])N=C(c2ccc(OCCCO)cc2)O[C@@H]1c1ccccc1CN=[N+]=[N-]`, the composite z-score was 0.392.

For the compound `O=C1c2ccccc2[C@](Cc2ccccc2I)(C(=O)NCC(F)(F)F)[C@H](c2ccc(CO)cc2)N1Cc1ccccc1`, the composite z-score turned out to be 0.77.

As to `NC(=O)NCC#Cc1ccc2c(c1)[C@]1(C(=O)N2)[C@H](c2ccc(OCCO)cc2)N2[C@H](c3ccccc3)[C@H](c3ccccc3)OC(=O)[C@H]2[C@@H]1C(=O)N1CCCCCCC1`, the composite z-score stood at 1.08.

For the compound `N#Cc1ccc(NN2C(C(O)c3ccco3)C=CC3C(=O)N(c4ccccc4)C(=O)C32)cc1` (centres undefined), the composite z-score came to 0.788.
